Compounds with a hit are over-represented: about 4.6% of the library has one in this group of screens.
USP7 inh: blocks human USP7 ubiquitin-rhodamine cleavage. AID 1645854. purified USP7, Ub-rhodamine cleavage fluorescence. hit rate 0.3% among 47,000. Q93009. inhibition, % at 20 µM
USP10 inh: inhibitors of human USP10 deubiquitinase. inhibition, % at 20 µM. Q14694. hit rate 1.1% among 47,000. purified USP10, Ub-rhodamine fluorescence, 60 min. AID 1645856
UCHL1 inh: blocks human UCHL1 ubiquitin-rhodamine cleavage. AID 1645859. hit rate 0.2% among 47,000. inhibition, % at 20 µM. purified UCHL1, Ub-rhodamine cleavage fluorescence
USP8 block: inhibitors of human USP8 deubiquitinase; P40818; purified USP8, Ub-rhodamine cleavage fluorescence, 30 min; inhibition, % at 20 µM; hit rate 4.2% among 47,000; AID 1645853
* = called active by the depositor; . = not tested or not shown. Cut-off read from the data, not from the text of the source: active = inhibition above about 30%; inactive = the rest.

SMILES | USP7 inh | USP10 inh | UCHL1 inh | USP8 block
COc1ccc(CCNC(=O)c2c(N)n(-c3cccc(F)c3)c3nc4ccccc4nc23)cc1 | 1 | -2 | 7 | 36*
C/C=C(\C)[C@@H]1C(C)=C[C@@H]2[C@H]([C@@H]1/C=C/C=C/C(=O)O)[C@@H](C)CC[C@@H]2O | -2 | -8 | -2 | -20
CCC(C(=O)C(C)C(O)C(C)CCc1ccc(C)c(O)c1C(=O)O)C1OC(CC)(C2CCC(O)(CC)C(C)O2)CC1C (stereo not given) | 28 | 61* | 5 | 20
CCOC(=O)CSc1nc2nccnc2c(=O)n1Cc1ccccc1Cl | 1 | -2 | 2 | -41
CCOC(=O)c1cc2c(ccn2C)n1CC(=O)N1CCCCC1 | -4 | -4 | -2 | 15
O=C(CSc1ccc2nnc(CCNS(=O)(=O)c3ccccc3)n2n1)N1CCCc2ccccc21 | -1 | -1 | -1 | -13
O=C(Cn1c(=O)n(CCC(=O)N2CCc3ccccc3C2)c(=O)c2ccccc21)NCCC1=CCCCC1 | 11 | 11 | 4 | 7
Cn1cc(S(=O)(=O)Nc2cnn(Cc3cccc(Cl)c3)c2)cn1 | -3 | 4 | 6 | 77*
COc1ccc(C2C(C(=O)C(C)(C)C)N3c4ccccc4C=CC3C23C(=O)c2ccccc2C3=O)cc1 (stereo not given) | -162 | -3 | -153 | -189
O=C(Nc1ccc2c(c1)OCO2)c1cncc(NS(=O)(=O)c2ccc3c(c2)OCCO3)c1 | -13 | -8 | -6 | 45*
COc1ccc(C(CNC(=O)c2cc(-c3ccc(Cl)cc3)on2)N2CCOCC2)cc1 (stereo not given) | 8 | 25 | -1 | 40*
COc1ccc(-c2nc(SCC(=O)Nc3ccc(Cl)cc3F)n[nH]2)cc1 | -6 | 6 | -1 | -32
NC(=O)COc1ccc(C2=NO[C@]3(C(=O)Nc4ccccc43)[C@H]2C(=O)c2ccco2)cc1 | 2 | -3 | 2 | -133
O=C(CNC(=O)c1ccc2nc(-n3cccc3)sc2c1)NCc1ccccc1Cl | 9 | -6 | 0 | 46*
CC(C)c1cc(N2CCN(C(=O)C3CC3)CC2)nc2nncn12 | 1 | -1 | 0 | 4
O=C(CNC(=O)c1ccc(F)c(F)c1)Nc1nc2ccccc2[nH]1 | 7 | 3 | 0 | 7
COc1ccccc1-c1noc(-c2nn(-c3ccc(C)cc3)ccc2=O)n1 | -32 | -1 | 1 | -13
O=C1Nc2ccccc2C2(CCN(S(=O)(=O)c3ccccn3)CC2)O1 | -2 | -2 | -3 | 8
Cn1ccnc1C(NC(=O)c1cnc2ccccc2n1)c1ccccc1F (stereo not given) | 5 | -1 | 1 | -28
O=C(CCc1nnc2n(Cc3ccccc3Cl)c(=O)c3ccccc3n12)NCc1ccccc1 | 7 | 15 | 0 | 47*
CNc1nc2c(c(=O)n1Cc1ccccc1)CCN(C(=O)NCC(=O)O)C2 | 0 | -1 | -2 | -26
O=C(CCn1c(=O)c2sccc2n(CC(=O)OCc2ccccc2)c1=O)NCc1ccc2c(c1)OCO2 | 16 | 36* | 5 | 61*
Cc1cccc(N2C(=O)/C(=C\c3ccc(N4CCOCC4)s3)c3ccccc3C2=O)c1 | 1 | -7 | 1 | 41*
COc1cccc(NC(=O)c2c(O)c3ccccc3n(CC(C)C)c2=O)c1 | 2 | 3 | -1 | 85*
O=C(c1ccc[nH]1)N1CCC2(CC1)COc1ccccc1S(=O)(=O)N(CC1CC1)C2 | 0 | 2 | -1 | -11
SMILES | USP7 inh | USP10 inh | UCHL1 inh | USP8 block
COc1ccc(CCNC(=O)COC(=O)c2ccc(N3CCCC3=O)cc2)cc1 | 6 | 5 | 0 | 30*
Cn1c(SCC(=O)c2ccc(F)cc2)nnc1-c1cc2ccccc2o1 | 2 | 6 | -1 | 41*
CCC(=O)N1CC(=O)N(CCCc2ccccc2)CC(O)C1 (stereo not given) | 1 | 3 | 0 | 1
COc1ccccc1C(=O)N1CCN(c2cnn3c(C4CC4)nnc3c2)CC1 | 0 | 1 | -2 | -1
Cc1ccc(S(=O)(=O)c2nnn3c2nc(NCc2ccco2)c2sccc23)cc1 | 0 | 1 | -2 | 32*
CSCCC(NS(=O)(=O)c1ccc2c(c1)c(=O)n(C)c(=O)n2C)C(=O)NCCC1=CCCCC1 (stereo not given) | -6 | -1 | -3 | -29
CCOC(=O)c1cc2c(ccn2C)n1CC(=O)N(Cc1ccc(Cl)cc1)c1ccccc1 | -60 | -7 | -17 | 57*
CCOC(=O)c1cc2c(ccn2C)n1CC(=O)N(C1CCCCC1)C1CCCCC1 | -33 | -7 | -32 | -34
O=C(NCCc1ccc(Cl)cc1)c1cccc(-n2cnc3cccnc32)c1 | -9 | -14 | -5 | -7
Cc1c(C)n(-c2ccccc2)c2ncn(CC(=O)NC(C)c3ccccc3)c(=O)c12 (stereo not given) | 8 | 20 | 6 | 20
Cc1ccc(OCCCn2c(CNC(=O)c3ccco3)nc3ccccc32)cc1 | -1 | -2 | 5 | 41*
COc1cc(OC)cc(-c2nnc3sc(-c4ccco4)nn23)c1 | 3 | 0 | 1 | 19
O=C(Cn1c(=O)[nH]c2ccccc2c1=O)N[C@H](Cc1c[nH]c2ccccc12)C(=O)O | . | -8 | -2 | -14
O=C(OC(C(=O)Nc1cccc(C(F)(F)F)c1)c1ccccc1)C1CCN(C(=O)c2ccc(Cl)cc2)CC1 (stereo not given) | 3 | -7 | 0 | 8
CN1c2cc(Cl)ccc2-c2nc(SCC(=O)Nc3ccc(F)cc3)ncc2S1(=O)=O | 13 | 10 | 0 | -1
O=C(c1cc(Cl)nc2ccccc12)N1CCc2ccccc2C1 | -12 | 6 | 0 | 33*
CC(C)n1ncc2[nH]c(-c3ccc(N4CCN(CC(=O)O)CC4)cc3)nc21 | 3 | 0 | 1 | 9
O=C1CC(c2nc3ccccc3n2CCOc2ccc(Cl)cc2)CN1c1ccccc1 (stereo not given) | 11 | 9 | 7 | 87*
CCC(=O)N1CCN(c2nn3c(NC(C)(C)C)c(-c4cccc(C)c4)nc3s2)CC1 | 0 | -2 | 2 | -28
COc1ccc(NC(=O)c2ncoc2-c2cccs2)c(OC)c1 | 4 | 6 | 6 | 3
CCn1cc2c(n1)c(=O)n(Cc1ccccc1)c(=O)n2CC(=O)NCc1ccc(C)cc1 | 13 | 28 | 2 | 60*
CCOc1ccc2nc(NC(=O)c3ccc4ccccc4n3)sc2c1 | 15 | 23 | 4 | 18
COc1ccc(/C=C/C(=O)Nc2nc3n(n2)C(c2ccccc2)CC(=O)N3)cc1OC (stereo not given) | 11 | 3 | 6 | 79*
Fc1cccc(-n2cc(-c3noc(-c4ccc[nH]4)n3)nn2)c1 | -1 | 1 | 2 | 35*
Cc1ccc(Cn2c(=O)c3ncccc3n(CC(=O)NCc3ccc(F)cc3)c2=O)cc1 | 3 | 34* | 3 | 81*
SMILES | USP7 inh | USP10 inh | UCHL1 inh | USP8 block
c1coc(CNc2nc3ccccc3n3nnnc23)c1 | -140 | -3 | -154 | -331
Cc1ccc(CN2CC[C@@H]3[C@H]2C(=O)NC[C@H](CCC(=O)N2CCN(c4ccccn4)CC2)N3C)cc1 | -5 | -3 | 0 | 8
C=C/C(C)=C/[C@@]1(C)SC(=O)C(C)=C1O | -9 | 18 | 21 | 41*
CCc1nnc(-c2nnc(NCCOc3ccccc3OC)c3ccccc23)o1 | 7 | 13 | 1 | 66*
O=C(NCc1cccnc1)c1c2c(NCC3CC3)ncnc2n2ccccc12 | -26 | -2 | -11 | 68*
Cc1cc(C)cc(NC(=O)c2c(O)c3ccccc3[nH]c2=O)c1 | 9 | 9 | 4 | 42*
COc1ccc(S(=O)(=O)C(CNC(=O)c2cccc(Cl)c2)c2cccnc2)cc1 (stereo not given) | 2 | -2 | 0 | 5
O=C(NC(Cc1ccccc1)c1nc2ccccc2[nH]1)c1ccc2ccccc2n1 (stereo not given) | 9 | 2 | 3 | 12
